Results published in PubChem BioAssay AID1159580 (chemical genetic matrix, 2015).
In all, about 5,500 compounds went through this assay and about 2,000 (36%) were called active. About 18% were inconclusive and are not listed. Cut-off read from the data, not from the text of the source: active = normalized growth mostly below about 0.91 (no sharp cut-off); inconclusive = no clear call, values can overlap the other calls; inactive = mostly above about 0.92. The list shows a part of the results.

Assay: chemical genetic growth profiling, strain panel (AID 1159580);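 note: tested at 20 µM; growth read once vehicle control cultures reached saturation at 30 °C; 1 = growth at the plate median or of vehicle wells; lower values mean less growth of the strain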
Conditions: growth OD

Measured: normalized growth

CC1C(=O)OC2C1CCC1(C)C=CC(=O)C3(C)OC213 (stereo unspecified)
inactive: S. cerevisiae deletion strains, locus YAL013W, strain DEP1, hits give low values 0.968 | S. cerevisiae deletion strains, locus YBR021W, strain FUR4, hits give low values 1.01 | S. cerevisiae deletion strains, locus YBR229C, strain ROT2, hits give low values 1.01 | S. cerevisiae deletion strains, locus YCL029C, strain bik1, hits give low values 1.01 | S. cerevisiae deletion strains, locus YDL035C, strain GPR1, hits give low values 1.02 | S. cerevisiae deletion strains, locus YDL074C, strain BRE1, hits give low values 0.974 | S. cerevisiae deletion strains, locus YDL101C, strain DUN1, hits give low values 1 | S. cerevisiae deletion strains, locus YDL134C, strain PPH21, hits give low values 0.999 | S. cerevisiae deletion strains, locus YDL185W, strain tfp1, hits give low values 1.01 | S. cerevisiae deletion strains, locus YDL192W, strain arf1, hits give low values 0.999 | S. cerevisiae deletion strains, locus YDR101C, strain arx1, hits give low values 0.989 | S. cerevisiae deletion strains, locus YDR150W, strain NUM1, hits give low values 1 | S. cerevisiae deletion strains, locus YDR162C, strain NBP2, hits give low values 0.985 | S. cerevisiae deletion strains, locus YDR318W, strain mcm21, hits give low values 1.01 | S. cerevisiae deletion strains, locus YDR388W, hits give low values 1 | S. cerevisiae deletion strains, locus YDR502C, strain sam2, hits give low values 0.985 | S. cerevisiae deletion strains, locus YEL061C, strain CIN8, hits give low values 1.02 | S. cerevisiae deletion strains, locus YER110C, hits give low values 1.01 | S. cerevisiae deletion strains, locus YER155C, strain BEM2, hits give low values 1 | S. cerevisiae deletion strains, locus YER167W, strain BCK2, hits give low values 1.02 | S. cerevisiae deletion strains, locus YGL078C, strain dbp3, hits give low values 1 | S. cerevisiae deletion strains, locus YGL086W, strain mad1, hits give low values 1.01 | S. cerevisiae deletion strains, locus YGL248W, strain PDE1, hits give low values 1.01 | S. cerevisiae deletion strains, locus YGR078C, strain PAC10, hits give low values 0.989 | S. cerevisiae deletion strains, locus YGR135W, strain pre9, hits give low values 0.976 | S. cerevisiae deletion strains, locus YGR229C, strain SMI1, hits give low values 0.999 | S. cerevisiae deletion strains, locus YGR252W, strain gcn5, hits give low values 1.01 | S. cerevisiae deletion strains, locus YHR030C, strain SLT2, hits give low values 1.01 | S. cerevisiae deletion strains, locus YHR079C, strain IRE1 (second series), hits give low values 1.02 | S. cerevisiae deletion strains, locus YHR094C, strain hxt1, hits give low values 0.999 | S. cerevisiae deletion strains, locus YHR129C, strain ARP1, hits give low values 1.02 | S. cerevisiae deletion strains, locus YHR200W, strain rpn10, hits give low values 1 | S. cerevisiae deletion strains, locus YIL066C, strain RNR3, hits give low values 0.999 | S. cerevisiae deletion strains, locus YIL073C, strain SPO22, hits give low values 1.09 | S. cerevisiae deletion strains, locus YIL125W, strain kgd1, hits give low values 1.01 | S. cerevisiae deletion strains, locus YIR030C, strain dcg1, hits give low values 1 | S. cerevisiae deletion strains, locus YJL095W, strain BCK1, hits give low values 0.988 | S. cerevisiae deletion strains, locus YJL134W, strain LCB3, hits give low values 1.01 | S. cerevisiae deletion strains, locus YJL168C, strain set2, hits give low values 1.01 | S. cerevisiae deletion strains, locus YJL187C, strain SWE1 (second series), hits give low values 1.01 | S. cerevisiae deletion strains, locus YJR043C, strain POL32, hits give low values 1.06 | S. cerevisiae deletion strains, locus YJR075W, strain HOC1, hits give low values 1 | S. cerevisiae deletion strains, locus YKL009W, strain mrt4, hits give low values 1.02 | S. cerevisiae deletion strains, locus YKL068W, hits give low values 1 | S. cerevisiae deletion strains, locus YKL085W, strain MDH1 (second series), hits give low values 1.04 | S. cerevisiae deletion strains, locus YKL085W, strain MDH1, hits give low values 1.04 | S. cerevisiae deletion strains, locus YKL190W, strain CNB1, hits give low values 1.01 | S. cerevisiae deletion strains, locus YKR001C, strain vps1, hits give low values 1 | S. cerevisiae deletion strains, locus YLR039C, strain RIC1, hits give low values 1.01 | S. cerevisiae deletion strains, locus YLR058C, strain SHM2, hits give low values 1.01 | S. cerevisiae deletion strains, locus YLR102C, strain apc9, hits give low values 1.01 | S. cerevisiae deletion strains, locus YLR262C, strain YPT6, hits give low values 0.996 | S. cerevisiae deletion strains, locus YLR268W, strain sec22, hits give low values 0.959 | S. cerevisiae deletion strains, locus YLR330W, strain CHS5, hits give low values 1.01 | S. cerevisiae deletion strains, locus YLR342W, strain FKS1 (second series), hits give low values 1.06 | S. cerevisiae deletion strains, locus YLR371W, strain rom2, hits give low values 1.01 | S. cerevisiae deletion strains, locus YLR418C, strain cdc73, hits give low values 0.963 | S. cerevisiae deletion strains, locus YML016C, strain PPZ1, hits give low values 1 | S. cerevisiae deletion strains, locus YML032C, strain rad52, hits give low values 1.01 | S. cerevisiae deletion strains, locus YML124C, strain tub3, hits give low values 1 | S. cerevisiae deletion strains, locus YMR078C, strain ctf18, hits give low values 1 | S. cerevisiae deletion strains, locus YMR223W, strain ubp8, hits give low values 1.01 | S. cerevisiae deletion strains, locus YMR263W, strain SAP30, hits give low values 0.982 | S. cerevisiae deletion strains, locus YMR307W, strain GAS1, hits give low values 1.02 | S. cerevisiae deletion strains, locus YNL067W, strain RPL9B, hits give low values 0.97 | S. cerevisiae deletion strains, locus YNL128W, strain TEP1, hits give low values 1 | S. cerevisiae deletion strains, locus YNL153C, strain GIM3, hits give low values 0.989 | S. cerevisiae deletion strains, locus YNL233W, strain BNI4, hits give low values 1.01 | S. cerevisiae deletion strains, locus YNL250W, strain rad50, hits give low values 0.999 | S. cerevisiae deletion strains, locus YNL271C, strain bni1, hits give low values 1.01 | S. cerevisiae deletion strains, locus YNL298W, strain CLA4, hits give low values 0.99 | S. cerevisiae deletion strains, locus YNL307C, strain MCK1, hits give low values 1.02 | S. cerevisiae deletion strains, locus YNL322C, strain KRE1, hits give low values 1 | S. cerevisiae deletion strains, locus YNR052C, strain pop2, hits give low values 1.02 | S. cerevisiae deletion strains, locus YOL006C, strain TOP1, hits give low values 0.926 | S. cerevisiae deletion strains, locus YOL012C, strain htz1 1.83 | S. cerevisiae deletion strains, locus YOL147C, strain pex11, hits give low values 1.01 | S. cerevisiae deletion strains, locus YOR061W, strain CKA2, hits give low values 1.01 | S. cerevisiae deletion strains, locus YOR069W, strain VPS5, hits give low values 1.01 | S. cerevisiae deletion strains, locus YOR136W, strain idh2, hits give low values 1.01 | S. cerevisiae deletion strains, locus YOR144C, strain elg1, hits give low values 0.997 | S. cerevisiae deletion strains, locus YOR184W, strain ser1, hits give low values 1.01 | S. cerevisiae deletion strains, locus YOR316C, strain cot1, hits give low values 1.01 | S. cerevisiae deletion strains, locus YPL055C, strain LGE1, hits give low values 0.974 | S. cerevisiae deletion strains, locus YPL241C, strain CIN2, hits give low values 1.01 | S. cerevisiae deletion strains, locus YPR119W, strain clb2, hits give low values 0.996 | S. cerevisiae deletion strains, locus YPR141C, strain kar3, hits give low values 0.998 | S. cerevisiae deletion strains, locus YPR163C, strain tif3, hits give low values 1.01 | S. cerevisiae deletion strains, locus YPR167C, strain met16, hits give low values 1 | S. cerevisiae deletion strains, strain wtn01, hits give low values 0.996 | S. cerevisiae strains, strain wild type, hits give low values 1.01
